Source: PubChem BioAssay AID2391 (Southern Research Specialized Biocontainment Screening …, 2010)
Hit rate of the full screen: of about 310,000 compounds, about 410 (0.13%) were called active. Roughly 2% stayed inconclusive and do not appear here. The rule behind the calls is not given here. Only a sample is shown. Entries with a potency or affinity are not part of this list.

Assay: inhibition of RSV-induced cytopathic effect – HEp-2 cells, primary 10 µM value included (AID 2391)
Details: at 10 µM, hits give high values

CPE inhibition, inactive:
CCCCCCSc1cccc(-c2nc3ccc(Cl)cn3c2NCc2ccccc2)c1 -1.21%
O=C(CCSc1nnc2scc(-c3ccccc3)n12)Nc1nc(-c2ccccc2)ns1 9.19%
CCN(c1ccccc1)S(=O)(=O)c1cccc(C(=O)NCC(c2cccs2)N(C)C)c1 (stereo not given) -0.95%
CCOC(=O)C1=C(C)N=c2s/c(=C\c3ccc(OCC(=O)O)cc3)c(=O)n2C1c1ccc(Cl)cc1 (stereo not given) 18.1%
CCOC(=O)C1=C(C)N=c2s/c(=C\c3ccc(OCC(=O)O)c(OC)c3)c(=O)n2C1c1ccc(OC)cc1 (stereo not given) 2.77%
CC1CC(C)CN(S(=O)(=O)c2ccc(C(=O)OCC(=O)NCCN3C(=O)CSC3=O)cc2)C1 (stereo not given) 0.02%
Cc1nnc(SCC(=O)N(C2CCCCC2)C2CCS(=O)(=O)C2)n1N (stereo not given) -1.53%
O=C(CSc1nc2ccccc2o1)N1CCCC1 -0.37%
CCN1C(=O)N[C@@H](c2cccc(C(F)(F)F)c2)C(C(=O)OC)=C1C -0.08%
COC(=O)C1=C(C)N(CC2CC2)C(=O)N[C@H]1c1ccc(Br)cc1 27%
COC(=O)C1=C(C)N(Cc2ccco2)C(=O)N[C@@H]1c1ccccc1 2.19%
COC(=O)C1=C(C)N(Cc2ccco2)C(=O)N[C@@H]1c1ccc(Br)cc1 0.6%
COC(=O)C1=C(C)N(Cc2ccco2)C(=O)N[C@@H]1c1cccc(C(F)(F)F)c1 4.06%
COC(=O)C1=C(C)N(Cc2ccco2)C(=O)N[C@@H]1c1ccco1 0.83%
CCOCCOC(=O)C1=C(C)Nc2ccc(C)cc2S1 2.03%
CN(C(=O)COC(=O)c1cc(S(=O)(=O)N2CCOCC2)ccc1Cl)C1CCS(=O)(=O)C1 (stereo not given) -1.51%
CCn1nnnc1-c1ccc(OC)c(S(=O)(=O)Nc2ccc(C(=O)OC)cc2)c1 1.29%
Cc1ccc(CC(=O)NCC2CCCCC2)cc1 0.51%
Cc1ccsc1CNC1C2CC3CC(C2)CC1C3 (stereo not given) -1.39%
Cc1ccc(C(=O)N/C(=C\c2ccc(Cl)cc2)C(=O)NCCN2CCOCC2)cc1 0.95%
Cc1ccc(C(=O)N/C(=C\c2ccc(Cl)cc2)C(=O)NCCCN2CCOCC2)cc1 2.02%
CC(C)c1ccc(/C=C(\NC(=O)c2ccccc2)C(=O)NCCCN2CCOCC2)cc1 0.11%
CC(C)c1ccc(/C=C(\NC(=O)c2ccccc2)C(=O)NCCN2CCOCC2)cc1 0.84%
N#C/C(=C\c1ccc(OCc2ccc(C(=O)O)cc2)cc1)C(=O)NCc1ccccc1 1.49%
CCOc1ncccc1C(=O)N(C)CC(=O)Nc1ccccc1SC 1.11%
Clc1ccc(Sc2cc(Cl)c(-c3ccccc3)nn2)cc1 4.99%
O=C(C1=COCCO1)N1CCN(S(=O)(=O)c2cccc(F)c2)CC1 1.49%
Cc1cc2c(cc1S(=O)(=O)Nc1cccc(C)c1C)n(C)c(=O)c(=O)n2C -1.46%
CN(C)S(=O)(=O)c1cccc(NC(=O)COC(=O)CCC(=O)c2cccs2)c1 -1.26%
Cc1ccc(S(=O)(=O)NNC(=O)Nc2ccc(C)c(C)c2)c(C)c1 1.56%
COc1cccc(CN2C(=O)C3CCCN3c3ccc(S(=O)(=O)N4CCOCC4)cc32)c1 (stereo not given) 15.8%
COc1ccc(CCNC(=O)c2ccc(-c3ccc([N+](=O)[O-])cc3)o2)cc1OC 3.03%
COc1ccc(CCNC(=O)c2ccc([N+](=O)[O-])cc2)cc1 0.4%
COC(=O)c1ccccc1OC(=O)c1cc2ccccc2oc1=O -0.19%
Nc1nc(SCC(=O)c2ccc(F)cc2)n[nH]1 0.71%
O=C(CNc1ccccc1)N/N=C/c1cn(-c2ccccc2)nc1-c1ccccc1 6.81%
O=C(CNc1cccc(C(F)(F)F)c1)N/N=C/c1ccccc1C(=O)O 1.07%
CCOC(=O)N1CCN(C(=O)COc2ccc3c(c2)C(=O)CC(C)(C)O3)CC1 1.7%
COc1cc(C(C(=O)NC2CCCC2)N(C(=O)c2snc(C(N)=O)c2N)c2ccccc2)cc(OC)c1OC (stereo not given) 1.74%
COc1ccc(C(C(=O)NC2CCCC2)N(C(=O)c2snc(C(N)=O)c2N)C2CCCC2)cc1OC (stereo not given) 3.34%
COc1ccc(C(C(=O)NC2CCCC2)N(C(=O)c2snc(C(N)=O)c2N)c2ccccc2OC)cc1OC (stereo not given) 17.8%
Cc1ccc(N(C(=O)c2snc(C(N)=O)c2N)C(C(=O)NC2CCCC2)c2ccncc2)cc1 (stereo not given) 0.36%
Cc1ccc(C(CCN(Cc2ccccc2)C(=O)c2ccco2)c2ccco2)cc1 (stereo not given) 6.53%
Cc1cccc(CSc2nc3sc(C)c(C)c3c(=O)n2Cc2ccco2)c1 13.2%
Cc1cc(SCC(=O)Nc2ncc(Cl)cc2Cl)nc2ccccc12 5.54%
COc1ccc(-n2c(SCC(=O)Nc3ncc(Cl)cc3Cl)nc3ccccc32)cc1 18.7%
Cc1ccc(-n2c(SCC(=O)Nc3cccc(S(N)(=O)=O)c3)nc3ccccc32)cc1 1.64%
O=C(CSc1nnc2ccccn12)Nc1ncc(Cl)cc1Cl 4.23%
COc1ccc(-n2c(SC(C)C(=O)Nc3ncc(Cl)cc3Cl)nc3ccccc32)cc1 (stereo not given) 15.9%
COCCn1c(SCC(=O)Nc2ccc(Cl)cn2)nc2ccccc21 -1.02%
CC(=O)N[C@@H](Cc1ccc(O)cc1)CN1C(N)=NC[C@@H]1CC(C)C -0.28%
O=C(COc1cccc2c1CCNC2=O)Nc1cccc(C(F)(F)F)c1 1.19%
C/C(=N/OC(=O)C1CC12CCC2)c1ccc(Br)cc1 (stereo not given) 2.98%
CCOC(=O)C1CCN(C(=O)CC(C)S(=O)(=O)c2ccc3c(c2)NC(=O)CO3)CC1 (stereo not given) 7%
CCOc1ccc(S(=O)(=O)Nc2ccc(F)cc2)c(C)c1C 6.57%
Cc1cccc(C)c1OCc1cc(C(=O)N2CCN(C3CCCC3)CC2)no1 0.09%
O=C(Oc1ccc(-c2nnco2)cc1)N1CCCCC1 2.35%
OCCNc1c2ccccc2nc2c(F)c(F)c(F)c(F)c12 -1.66%
CCCNc1c(F)c(F)c2c(C)c3ccccc3nc2c1F -1.87%
CCOc1ccc(C2=C/C(=C/c3cccnc3)C(=O)O2)cc1 1.93%
COc1ccc(OC)c(CCNC(=O)CN2C(=O)CCSc3ccccc32)c1 -3.24%
Cc1ccc2[nH]c(-c3cccc(F)c3)cc(=O)c2c1 -0.29%
Cc1ccc2nc(-c3cccc(N)c3)[nH]c2c1 2.27%
Cc1cccc(-c2nc(CS(=O)CC(=O)NCCc3ccccc3)c(C)o2)c1 (stereo not given) 0.05%
COCc1[nH]nc2c1C1(C(=O)N(C)c3ccccc31)C(C#N)=C(N)O2 (stereo not given) 2.9%
O=C1c2ccccc2C(=O)N1CCc1csc(-c2ccccc2)n1 3.44%
O=C1c2ccccc2C(=O)N1CCc1csc(-c2ccc(F)cc2)n1 2.17%
CCSc1nc(O)cc(=O)n1-c1ccc(OC)cc1 -0.46%
CC(NC(=O)c1nn(C)c(=O)c2ccccc12)c1ccc(F)cc1 (stereo not given) 1.39%
O=C(/C=C/c1cccs1)Nc1sc2c(c1C(=O)O)CCCC2 16.6%
O=C(Nc1sc2c(c1C(=O)O)CCCCC2)c1ccccc1 2.56%
O=C(O)CCC(=O)Nc1sc2c(c1C(=O)NCc1ccccc1)CCCC2 1.43%
O=C(/C=C/c1ccco1)Nc1sc2c(c1C(=O)O)CCC2 3.96%
Cn1cnnc1Sc1cc(N2CCN(S(=O)(=O)c3ccccc3)CC2)ccc1[N+](=O)[O-] 2.72%
Cc1ccc(S(=O)(=O)N2CCN(c3ccc([N+](=O)[O-])c(Sc4nncn4C)c3)CC2)cc1 2%
Cc1ccc(C(=O)COC(=O)c2ccncc2)cc1[N+](=O)[O-] 1.18%
CCCCCCCN1C/C=C\C(c2ccc(OC)cc2)N(Cc2ccc(F)cc2)C(=O)[C@H]1Cc1ccccc1 (stereo not given in full) 0.33%
CCN(CC(=O)NCc1ccccn1)S(=O)(=O)c1cc(Cl)ccc1Cl -1.64%
Cc1ccc2[nH]c3c(=O)[nH]ncc3c2c1 -1.42%
CCNC(=O)C1CN(S(=O)(=O)c2ccccc2)CCN1S(=O)(=O)c1ccccc1 (stereo not given) -2.71%
CC(C)(C)NC(=O)C1CN(S(=O)(=O)c2ccccc2)CCN1S(=O)(=O)c1ccccc1 (stereo not given) 0.62%
CCCCn1c(N)c(N(CC(C)C)C(=O)c2c(CC)noc2C)c(=O)[nH]c1=O -1.37%
C/C(N)=C(/C#N)C(=O)COC(=O)c1cccc2ccccc12 4.13%
C/C(N)=C(/C#N)C(=O)COC(=O)C(c1ccccc1)c1ccccc1 0.91%
C/C(N)=C(/C#N)C(=O)COC(=O)c1ccccc1Oc1ccccc1 2.44%
CNC(=O)COC(=O)c1cc2c(s1)CCCC2 1.88%
C/C(N)=C(/C#N)C(=O)COC(=O)c1cc2c(s1)CCC(C)C2 (stereo not given) 5.48%
C/C(N)=C(/C#N)C(=O)COC(=O)c1ccccc1O 1.5%
Cc1cc(C(=O)OCC(N)=O)c(C)n1-c1ccccc1 -3.46%
Cc1cc(C(=O)COC(=O)c2ccc[nH]c2=O)c(C)n1-c1ccc(F)cc1 2.01%
